Measured values: PubChem BioAssay
Values joined by “and” are separate entries in the source; they are usually repeats but may differ in a detail not shown here. Identical values can stand only once. Some structures have more than one record in an assay (separate samples or runs), and their calls can disagree. Active and inactive are the calls of the source.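 The calls were made as follows, unless noted: active = normalized viability below 100% at a tested concentration; inactive = the rest.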

How the values were obtained:
[1] = stimulators of nuclear beta-catenin in C2C12, primary screen, imaging, WNT3A-conditioned medium, mouse C2C12, NPC library (AID 1117326; in the data active = nuclear beta-catenin stimulation mostly above about 4.2%, no sharp cut-off; inactive = mostly below about 10%); conditions: stronger effect = higher value
[2] = stimulators of insulin release from INS-1E, primary screen, cell-based, 5 mM glucose, NPC library (AID 1117329;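 active = compound raises insulin release from rat beta cells at 5 mM glucose, no numeric limit stated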); conditions: rat INS-1E insulin secretion, at 10 µM, stronger effect = higher value
[3] = growth inhibition of GSK3B-pretreated HCT116 cells – cell-based, CellTiter-Glo, 0.2 to 20 µM (AID 1117336;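 active = compounds lowering colon cancer cell viability after pretreatment blocking the GSK3B kinase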); conditions: HCT116 viability after GSK3B inhibitor, at 20 µM, stronger effect = higher value
[4] = inhibition of endothelial tube formation, primary screen, imaging, VEGF stimulated, CD31 staining, tube area, NPC library (AID 1117340;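 active = compound that reduces growth-factor-driven endothelial tube area in a mixed cell culture, no cutoff stated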); conditions: VEGF-stimulated ADSC/ECFC co-culture, at 10 µM, stronger effect = higher value
[5] = glucagon-like peptide 1 release enhancers, primary assay, NCI-H716 cell line, NPC library (AID 1117341;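 active = compound raises GLP1 secretion from the human gut endocrine cells, with no numeric limit stated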); conditions: NCI-H716 cells, at 10 µM, stronger effect = higher value
[6] = HCT116 colon cancer cell growth inhibition, primary screen, CellTiter-Glo luminescence, NPC library (AID 1117342;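 active = compounds that lower survival of HCT116 colon cancer cells in the luminescence readout, no numeric limit stated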); conditions: at 20 µM (top of the series)
[7] = CellTiter-Glo luminescent readout of SW480 viability loss, NPC library primary (AID 1117343;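 active = compounds that lower viability of the colon cancer cells in the luminescence readout, with no numeric limit stated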); conditions: CellTiter-Glo luminescence; at 20 µM (top of the series)
[8] = decreased DLD-1 cellular survival, CellTiter-Glo luminescent readout, NPC compound collection, primary HTS (AID 1117346;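 active = compounds that lower survival of DLD-1 colon cancer cells in the luminescence readout, no cutoff given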); conditions: DLD-1 viability, CellTiter-Glo luminescence; at 20 µM (top of the series)
[9] = target: 6-phosphogluconate dehydrogenase, decarboxylating (Homo sapiens) (UniProt P52209); experiment: 6PGD enzyme inhibitors, primary screen, biochemical, human, recombinant enzyme, NADPH absorbance (AID 1159550;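 active = at least 20% inhibition of 6-phosphogluconate dehydrogenase activity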); conditions: recombinant 6PGD, NADPH absorbance 341 nm; at 10 µM; stronger effect = higher value
[10] = differential killing of epithelial or mesenchymal cells, primary screen, imaging, PC-3E GFP, TEM4-18 mCherry, co-culture (AID 1345086;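 active = compounds killing one labelled cell type while sparing the other, by normalised counts and ratio limits, not self-fluorescent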;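 as to all read-outs here: cells exposed to compound for 72 h before imaging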;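 as to red/green cell ratio (normalised): normalised mesenchymal count divided by normalised epithelial count so high means epithelial killing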); conditions: imaging cell counts, at 1 µM; for red/green cell ratio (normalised): actives lie on both sides, counts scaled to control wells, 1 = unselective
[11] = sensitizers of A549 cells to miR-34 induction, primary screen, imaging, A549 dox-inducible miR-34, nuclei and caspase counts (AID 1347080;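 active = compounds whose cell count with miR-34 switched on is under 0.7 times the count with it off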); conditions: A549 miR-34 inducible, Hoechst nuclei count, 48 h
[12] = survival rescue of mitochondrial mutant cells in low glucose, primary screen, MELAS cybrids, Rieske KO mouse fibroblasts, CellTiter-Glo (AID 1508586;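 active = mean z-score across replicates of 1.96 or higher in either the MELAS or the Rieske mutant cell line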;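 also: z relative to plate mean and SD of compound and empty wells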)
F380Y = experiment: modulators of BK channel variants, profiling panel, selectivity assay, cell-based, U2OS BacMam, thallium flux, beta subunits (AID 1259406;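 active = thallium flux through the channel raised or lowered by more than 3 SD from vehicle-only wells, actives on both sides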;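 also: initial slope of Thallos dye fluorescence rise after thallium is added; log ratio against the mean of 0.3% DMSO vehicle wells on the same plate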); conditions: at 30 µM
F380Y/beta1 = experiment: as above; conditions: at 30 µM
F380Y/beta2Delta = experiment: as above; conditions: at 30 µM
F380Y/beta4 = experiment: as above; conditions: at 30 µM
[13] = target: Calcium-activated potassium channel subunit alpha-1 (Homo sapiens) + Leucine-rich repeat-containing protein 26 (Homo sapiens) (UniProt Q12791+Q2I0M4); experiment: as above; conditions: F380Y/Slo1WT/gamma1, at 30 µM
R275C = experiment: as above; conditions: at 30 µM
R275C/beta1 = experiment: as above; conditions: at 30 µM
[14] = ovarian cancer cell viability with rucaparib, profiling panel, oncology-focused library, rucaparib conditional (AID 1508598); conditions: patient-derived ovarian cancer cells, CellTiter-Glo viability, 144 h, stronger effect = lower value
[15] = measured here: epithelial PC-3E GFP cell survival
[16] = measured here: mesenchymal TEM4-18 mCherry cell survival
[17] = stronger effect = lower value, cell number ratio, induced over uninduced
[18] = measured here: relative caspase fold change +Dox/-Dox
[19] = measured here: total cells with miR-34 induction, stronger effect = lower value
[20] = measured here: total cells without miR-34 induction
[21] = MELAS cybrid survival, CellTiter-Glo 48 h, stronger effect = higher value
[22] = Rieske KO mouse fibroblast survival, CellTiter-Glo 72 h

6-phosphogluconate dehydrogenase, decarboxylating (Homo sapiens), sequence (P52209 whole entry, looked up): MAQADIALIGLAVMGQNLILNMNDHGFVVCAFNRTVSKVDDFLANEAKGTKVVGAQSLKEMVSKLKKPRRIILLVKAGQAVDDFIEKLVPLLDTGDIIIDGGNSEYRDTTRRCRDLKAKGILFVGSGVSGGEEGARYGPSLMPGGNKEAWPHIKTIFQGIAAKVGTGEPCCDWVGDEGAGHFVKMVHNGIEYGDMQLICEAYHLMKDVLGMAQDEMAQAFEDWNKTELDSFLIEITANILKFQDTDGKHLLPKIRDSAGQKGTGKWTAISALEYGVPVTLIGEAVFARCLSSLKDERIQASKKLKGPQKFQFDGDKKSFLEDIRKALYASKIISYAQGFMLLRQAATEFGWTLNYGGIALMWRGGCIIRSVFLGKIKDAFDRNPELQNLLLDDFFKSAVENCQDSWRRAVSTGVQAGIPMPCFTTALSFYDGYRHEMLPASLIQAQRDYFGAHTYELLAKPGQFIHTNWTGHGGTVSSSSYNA
Calcium-activated potassium channel subunit alpha-1 (Homo sapiens) + Leucine-rich repeat-containing protein 26 (Homo sapiens), sequence (Q2I0M4 whole entry, looked up, one chain of several): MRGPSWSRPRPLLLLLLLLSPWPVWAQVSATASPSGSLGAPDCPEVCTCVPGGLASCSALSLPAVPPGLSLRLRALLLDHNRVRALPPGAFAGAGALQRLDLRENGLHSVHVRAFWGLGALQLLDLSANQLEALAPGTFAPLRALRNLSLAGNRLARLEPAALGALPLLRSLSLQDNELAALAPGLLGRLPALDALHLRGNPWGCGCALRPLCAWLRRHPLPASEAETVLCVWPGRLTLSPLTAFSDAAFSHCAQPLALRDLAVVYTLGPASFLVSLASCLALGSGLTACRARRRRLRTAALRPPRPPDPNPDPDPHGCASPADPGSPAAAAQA

In the case of Oc1c(Cl)cc(Cl)c2cccnc12, the nuclear beta-catenin stimulation ([1]; at 10 µM) is reported as 25.3% (inactive), the nuclear beta-catenin stimulation ([1]; stimulation, at 2 µM) is reported as 10.8% and the insulin secretion stimulation [2] is reported as -1.7% (inactive). For the same compound, the viability decrease [3] was 90.7% (active), the tube area decrease [4] was 102% (active) and the GLP1 secretion stimulation [5] was 5.7% (inactive). For the same compound, the inhibition of viability [6] was 91.3% (active), the viability decrease (inhibition) [7] was 111% (active) and the viability decrease (inhibition) [8] was 90% (active). The inhibition [9] was 13% (inactive), the red/green cell ratio (normalised) [10] was 0.97 (inactive) and the normalised cell number [10, 15] was 1.04. The normalised cell number [10, 16] was 1.01, the fold change [11, 17] was 1.3 (inactive) and 0.99 (inactive) and 0.933 (inactive) and the fold change [11, 18] was 0.88 and 1.1 and 1.4. The cell count [11, 19] was 4540 and 5720 and 5380, the cell count [11, 20] was 3500 and 5780 and 5770 and the z-score [12, 21] was -0.426 (inactive) and -0.351 (inactive). For the same compound, the z-score [12, 22] was 0.846 and 0.186, the log fold change Tl+ flux (F380Y) was 0.177 (active) and the log fold change Tl+ flux (F380Y/beta1) was 0.135 (active). The log fold change Tl+ flux (F380Y/beta2Delta) was 0.437 (active), the log fold change Tl+ flux (F380Y/beta4) was 0.326 (active) and the log fold change Tl+ flux [13] was 0.231 (active). The log fold change Tl+ flux (R275C) was 0.0996 (active) and the log fold change Tl+ flux (R275C/beta1) was 0.249 (active).

In the case of S=c1nc[nH]c2nc[nH]c12, the nuclear beta-catenin stimulation ([1]; at 10 µM) is reported as -0.9% (inactive), the nuclear beta-catenin stimulation ([1]; stimulation, at 2 µM) is reported as 0.6% and the insulin secretion stimulation [2] is reported as 0.6% (inactive). For the same compound, the viability decrease [3] was 77.7% (active), the tube area decrease [4] was 95.3% (active) and the GLP1 secretion stimulation [5] was -0.7% (inactive). The inhibition of viability [6] was 83.2% (active), the viability decrease (inhibition) [7] was 107% (active) and the viability decrease (inhibition) [8] was 79.1% (active). For the same compound, the inhibition [9] was -3.59% (inactive), the red/green cell ratio (normalised) [10] was 0.76 (inactive) and the normalised cell number [10, 15] was 1.42. For the same compound, the normalised cell number [10, 16] was 1.07, the fold change [11, 17] was 0.793 (inactive) and 0.952 (inactive) and 0.815 (inactive) and the fold change [11, 18] was 1.23 and 0.341 and 5.81. The cell count [11, 19] was 5690 and 7180 and 6280, the cell count [11, 20] was 7180 and 7540 and 7700 and the z-score [12, 21] was 0.0168 (inactive) and 3.92 (active). For the same compound, the z-score [12, 22] was 0.195 and 0.755, the viability ([14]; at 0.000305 µM, OCI-C5x cells, with rucaparib 10 µM, 100% = cells with rucaparib alone) was 120% (inactive) and the viability ([14]; at 0.000305 µM, OCI-C5x cells, without rucaparib) was 111% (inactive). The viability ([14]; at 0.000305 µM, OCI-P5x cells, with rucaparib 20 µM, 100% = cells with rucaparib alone) was 94.6% (active), the viability ([14]; at 0.000305 µM, OCI-P5x cells, without rucaparib) was 92.1% (active) and the viability ([14]; at 0.00122 µM, OCI-C5x cells, with rucaparib 10 µM, 100% = cells with rucaparib alone) was 110% (inactive). For the same compound, the viability ([14]; at 0.00122 µM, OCI-C5x cells, without rucaparib) was 105% (inactive), the viability ([14]; at 0.00122 µM, OCI-P5x cells, with rucaparib 20 µM, 100% = cells with rucaparib alone) was 98.4% (active) and the viability ([14]; at 0.00122 µM, OCI-P5x cells, without rucaparib) was 94.6% (active). The viability ([14]; at 0.00488 µM, OCI-C5x cells, with rucaparib 10 µM, 100% = cells with rucaparib alone) was 111% (inactive), the viability ([14]; at 0.00488 µM, OCI-C5x cells, without rucaparib) was 100% (inactive) and the viability ([14]; at 0.00488 µM, OCI-P5x cells, with rucaparib 20 µM, 100% = cells with rucaparib alone) was 99.6% (active). For the same compound, the viability ([14]; at 0.00488 µM, OCI-P5x cells, without rucaparib) was 90.4% (active), the viability ([14]; at 0.0195 µM, OCI-C5x cells, with rucaparib 10 µM, 100% = cells with rucaparib alone) was 104% (inactive) and the viability ([14]; at 0.0195 µM, OCI-C5x cells, without rucaparib) was 109% (inactive). The viability ([14]; at 0.0195 µM, OCI-P5x cells, with rucaparib 20 µM, 100% = cells with rucaparib alone) was 94.9% (active), the viability ([14]; at 0.0195 µM, OCI-P5x cells, without rucaparib) was 84.4% (active) and the viability ([14]; at 0.0781 µM, OCI-C5x cells, with rucaparib 10 µM, 100% = cells with rucaparib alone) was 123% (inactive). For the same compound, the viability ([14]; at 0.0781 µM, OCI-C5x cells, without rucaparib) was 95.4% (active), the viability ([14]; at 0.0781 µM, OCI-P5x cells, with rucaparib 20 µM, 100% = cells with rucaparib alone) was 90.4% (active) and the viability ([14]; at 0.0781 µM, OCI-P5x cells, without rucaparib) was 87.6% (active). The viability ([14]; at 0.313 µM, OCI-C5x cells, with rucaparib 10 µM, 100% = cells with rucaparib alone) was 106% (inactive), the viability ([14]; at 0.313 µM, OCI-C5x cells, without rucaparib) was 91.6% (active) and the viability ([14]; at 0.313 µM, OCI-P5x cells, with rucaparib 20 µM, 100% = cells with rucaparib alone) was 89.7% (active). The viability ([14]; at 0.313 µM, OCI-P5x cells, without rucaparib) was 86.1% (active), the viability ([14]; at 1.25 µM, OCI-C5x cells, with rucaparib 10 µM, 100% = cells with rucaparib alone) was 105% (inactive) and the viability ([14]; at 1.25 µM, OCI-C5x cells, without rucaparib) was 93.1% (active). For the same compound, the viability ([14]; at 1.25 µM, OCI-P5x cells, with rucaparib 20 µM, 100% = cells with rucaparib alone) was 87.9% (active), the viability ([14]; at 1.25 µM, OCI-P5x cells, without rucaparib) was 80.6% (active) and the viability ([14]; at 5 µM, OCI-C5x cells, with rucaparib 10 µM, 100% = cells with rucaparib alone) was 126% (inactive). The viability ([14]; at 5 µM, OCI-C5x cells, without rucaparib) was 107% (inactive), the viability ([14]; at 5 µM, OCI-P5x cells, with rucaparib 20 µM, 100% = cells with rucaparib alone) was 79% (active) and the viability ([14]; at 5 µM, OCI-P5x cells, without rucaparib) was 79.9% (active). The log fold change Tl+ flux (F380Y) was -0.0324 (inactive), the log fold change Tl+ flux (F380Y/beta1) was -0.00111 (inactive) and the log fold change Tl+ flux (F380Y/beta2Delta) was -0.00985 (inactive). For the same compound, the log fold change Tl+ flux (F380Y/beta4) was -0.00864 (inactive), the log fold change Tl+ flux [13] was -0.0406 (inactive) and the log fold change Tl+ flux (R275C) was -0.0342 (inactive). For the same compound, the log fold change Tl+ flux (R275C/beta1) was 0.0271 (inactive).
